# Bioassay records: PubChem, The Scripps Research Institute Molecular Screening Center
# The list is not random: actives were taken first. Their share in the collection is about 2.3%.
# M1 ag parental: M1 agonist counterscreen hit in parental CHO-K1 cells | Fluo-8 calcium fluorescence; scaled to maximal ATP response, vehicle zero | activation, % at 3 µM | hit rate 0.48% among 360,000 | AID 602248; in the data active = activation above about 15%;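 also: untransfected CHO-K1 host cells lacking M1 receptor as counterscreen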
# CHO-K1 Ca antag: M1 antagonist counterscreen hit in parental CHO-K1 cells. ATP-induced calcium, Fluo-8 fluorescence. hit rate 0.6% among 360,000. inhibition, % at 3 µM. AID 602250;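 active = inhibition above a per-plate cutoff, the plate's mean sample inhibition plus 3 SD, cut at about 24% in these data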;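 also: 0% = DMSO plus EC80 ATP and 100% = DMSO alone without ATP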
# M1 PAM parental: M1 PAM counterscreen hit in parental CHO-K1 cells | AID 602247 | ATP EC20, Fluo-8 calcium fluorescence; 0% at ATP EC20, 100% at ATP max | activation, % at 3 µM | hit rate 0.02% among 360,000;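 active = activation above the run cutoff, the mean activation of all test compounds plus 3 SD, cut at about 40% in these data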;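 also: peak over basal fluorescence ratio in a 140 s read after ATP addition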
# CHRM1 antagonist: antagonists of human M1 muscarinic receptor; CHO-K1 hM1, Fluo-8 calcium fluorescence, ACh EC80 antagonist; inhibition, % at 3 µM; hit rate 1.3% among 360,000; AID 588852;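 active = percent inhibition above its own plate's cutoff, namely the mean of that plate's compound wells plus 3 SD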;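 also: peak over basal fluorescence ratio during 140 s after agonist addition; 0% = ACh EC80 plus DMSO and 100% = DMSO alone without agonist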
# Target sequence (P11229 whole entry, looked up): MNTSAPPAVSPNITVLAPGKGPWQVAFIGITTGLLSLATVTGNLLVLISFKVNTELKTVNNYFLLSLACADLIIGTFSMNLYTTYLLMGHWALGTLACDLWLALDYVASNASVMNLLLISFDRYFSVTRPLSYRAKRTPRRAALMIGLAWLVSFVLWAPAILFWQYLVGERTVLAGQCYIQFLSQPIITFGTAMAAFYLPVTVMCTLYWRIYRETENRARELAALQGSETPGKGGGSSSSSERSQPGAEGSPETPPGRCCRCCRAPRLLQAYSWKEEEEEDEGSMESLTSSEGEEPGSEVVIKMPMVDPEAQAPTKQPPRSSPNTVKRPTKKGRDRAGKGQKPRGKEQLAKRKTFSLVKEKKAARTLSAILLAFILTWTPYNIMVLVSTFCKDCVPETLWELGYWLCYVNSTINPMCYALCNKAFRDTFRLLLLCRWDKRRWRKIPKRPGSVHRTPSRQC
# M1 ag: human M1 muscarinic receptor agonism; hit rate 0.33% among 360,000; activation, % at 3 µM; P11229; CHO-K1 hM1, Fluo-8 calcium fluorescence, agonist mode; 0% DMSO, 100% acetylcholine EC100;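 active = activation above the run's mean compound activation plus 3 SD, cut at about 16% in these data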;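 also: peak over basal fluorescence ratio within a 140 s kinetic read after compound addition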
# M1 PAM: potentiates human M1 receptor response to acetylcholine | P11229 | CHO-K1 hM1, Fluo-8 calcium fluorescence, ACh EC20; 0% = ACh EC20, 100% = maximal ACh | activation, % at 3 µM | hit rate 0.088% among 360,000; in the data active = activation above about 19%, passing the limit was not always enough
# Starred values were filed as active, the others as inactive; . = not tested or not shown.
SMILES,M1 ag parental,CHO-K1 Ca antag,M1 PAM parental,CHRM1 antagonist,M1 ag,M1 PAM
CCC[C@@H](CN1CCC[C@H]1CN1C(N)=NC[C@@H]1Cc1ccccc1)N1C[C@@H]([C@H](C)CC)N(CCc2ccc(Cl)c(Cl)c2)C1=N,-0.3,1.7,-11.4,36.3,-10.4,-30.4
CCCCN(C(=O)CSc1nnc(-c2ccc(OC)cc2)n1C(C)C)c1c(N)n(Cc2ccccc2)c(=O)[nH]c1=O,-0.8,-3.7,8.7,-14.9,-9.3,13.7
O=C(NC(=S)Nc1ccc(S(=O)(=O)Nc2nccs2)cc1)C1CC1,0.7,-9.8,8.6,-9.7,-1.6,3.4
c1coc(CN(Cc2ccco2)c2ncnc3c2oc2ccccc23)c1,6.3,9.8,17.0,36.6*,0.2,-15.6
Cc1nn(C)c(C)c1NC(=S)Nc1ccc(S(=O)(=O)Nc2ncccn2)cc1,0.1,3.1,-5.1,3.0,-2.2,0.3
O=C(CSc1cccc[n+]1[O-])Nc1ccc([N+](=O)[O-])cc1Cl,0.1,-7.1,9.3,-15.6,-4.7,8.9
CC(=O)Oc1ccccc1C(=O)C=Cc1cccc([N+](=O)[O-])c1,0.4,-4.9,19.6,8.8,-2.1,12.6
CCOC(=O)Nc1ccc2c(c1)N(C(=O)CCN(CC)CC)c1ccccc1S2=O (stereo not given),1.4,-9.7,12.6,59.3*,-9.0,-27.2
CCCCC1(C(=O)OCC)CC(CSC(=N)N)OC1=O (stereo not given),19.0*,7.7,5.4,3.4,-9.8,7.9
CC(C)(C)c1ccc(OCC(=O)Nc2ccncc2)cc1,9.9,15.9,-15.7,27.0,0.5,-9.2
COCCNC(=O)c1ccc(N2CC3CC(C2)c2cccc(=O)n2C3)c(NC(=O)c2ccc(Br)o2)c1 (stereo not given),0.9,-8.7,16.6,-14.7,1.2,16.4
CCCC(=O)Nc1ccc(C(=O)N2CCCC2)cc1,-0.1,24.1*,-5.2,-5.6,-1.5,9.1
O=C1C=C(c2ccccc2)C(c2ccccc2)C1O (stereo not given),0.7,-19.4,23.5,-15.7,-5.1,4.5
CC(C)OC(=O)NCCOC(=O)Nc1cccc(Cl)c1,10.4,29.1*,1.8,25.8,3.8,-8.5
CCCCN1C(=N)N([C@@H](CN2CCC[C@H]2CN2C(N)=NC[C@@H]2Cc2ccccc2)C(C)C)C[C@H]1Cc1ccccc1,0.1,11.1,-19.8,58.6*,-10.6,-32.6
CCCCNc1c(CCc2ccccc2)nc2nc(C)cc(C)n12,-0.5,8.1,-8.5,.,.,.
CCN(CC)CCSC(=O)C(c1ccccc1)c1ccccc1,0.8,-5.2,20.6,100.6*,-8.7,-26.4
COC(=O)c1ccccc1NC(=O)COC(=O)Cc1ccc(S(=O)(=O)N2CCOCC2)s1,2.0,3.8,-19.0,6.4,0.2,-2.9
O=C(COC(=O)c1ccc[nH]c1=O)NC1CC1,0.7,-4.2,7.5,0.2,-3.6,2.7
c1ccc(OCc2ccc(CCCN3CCOCC3)cc2)cc1,1.6,7.8,-6.7,36.9*,-5.1,-21.9
COCCNc1nc(N)c([N+](=O)[O-])c(NCc2ccccc2)n1,2.3,-14.8,-4.5,-1.6,-0.8,8.3
CCCn1ncc(CN2CCC(CO)(Cc3ccc(OC)cc3)CC2)c1C,-0.2,-6.6,7.8,42.3*,-13.8,-31.6
Cc1c(NC(=O)COC(=O)c2c3c(nc4ccccc24)CCCC3)c(=O)n(-c2ccccc2)n1C,-0.3,3.2,-7.1,-2.4,-14.0,-4.7
Cc1ccc(S(=O)(=O)N(C)C)cc1NC(=O)c1cc(=O)c2ccccc2o1,2.5,-14.6,14.7,-12.0,-8.7,14.8
CCC1(c2ccc(F)cc2)NC(=O)N(CC(=O)c2cc(C)n(C3CC3)c2C)C1=O (stereo not given),25.6*,1.2,28.1,7.1,30.3*,1.0
SMILES,M1 ag parental,CHO-K1 Ca antag,M1 PAM parental,CHRM1 antagonist,M1 ag,M1 PAM
Cc1cc(Cl)c(OCCOCCN2CCC(C)CC2)c(Br)c1,0.4,14.5,-12.9,55.1*,-10.3,-24.3
CNc1ncc(Cc2ccccc2)s1,-0.5,24.2*,-13.9,-6.9,-6.2,7.3
CC(/C=C/c1ccccc1)=N/NC(=O)c1cccc(Br)c1,0.6,-5.5,21.2,-8.2,-8.1,3.1
Cc1nnc(SCC(=O)Nc2ccc(S(=O)(=O)N3CCCC3)cc2)n1N,0.3,-1.7,0.8,54.1*,-3.4,-20.6
CNC(=O)c1c(NC(=O)CCS(=O)(=O)c2ccc(C)cc2)sc(C)c1C,1.1,-3.4,5.8,-2.6,-1.7,3.2
CCC1Oc2ccccc2N(CC(=O)NCc2cccs2)C1=O (stereo not given),0.4,-9.0,12.1,-6.0,-9.0,5.1
COc1ccccc1CNC(=O)/C(C#N)=C/c1ccc(OC)c(OC)c1OC,-0.5,4.4,-20.4,-10.1,-4.6,11.2
CN(C)c1ccc(C(=O)Nc2ccc(S(=O)(=O)Nc3nccs3)cc2)cc1,2.0,-4.5,19.2,-9.9,-0.6,8.0
O=C(NCCCCCCCN1CCCCCCC1)C(C1CCCCC1)C1CCCCC1,-0.7,-12.9,-0.9,56.9*,-8.9,-29.7
CCNc1nc(OC)nc(Oc2ccc(=O)n(-c3ccccc3)n2)n1,-0.5,24.4*,-3.6,-23.1,5.7,14.9
COc1ccc(-n2c(-c3ccc(Br)cc3)c[n+]3c2CCc2ccccc2-3)cc1,0.0,0.4,19.9,44.1*,-10.3,-28.2
COc1ccc(NC(=O)C2Cc3c(-c4ccc5c(c4)OCO5)ccnc3O2)cc1OC (stereo not given),11.5,6.2,-2.0,32.6*,1.6,-14.6
CC(C)Cn1c(-c2csc3c2CCCC3)n[nH]c1=S,-0.3,15.1,-14.6,44.0*,-14.8,-34.0
CC(=O)N1CCN(CC(=O)Nc2cccc(S(=O)(=O)N3CCCCC3)c2)CC1,0.8,-5.1,-10.3,-21.1,-4.0,10.9
CN1CCc2nc3ccc(Cl)cc3c(-c3ccccc3Cl)c2C1,-0.3,11.3,-6.4,92.5*,-12.4,-25.9
OCCN(CC#CC(O)(c1ccccc1)c1cccc(F)c1)CCO (stereo not given),0.1,-19.2,20.1,-16.4,-8.4,9.7
Cc1cccc(NC(=O)c2cc[n+]([O-])cc2)c1C,0.7,-13.2,-2.1,-4.2,-2.3,6.1
